Values joined by “and” are separate entries in the source; they are usually repeats but may differ in a detail not shown here. Equal entries are not always repeated. In all, about 5,500 compounds went through this assay and about 2,000 (36%) were called active. Not shown: some 18% with an inconclusive outcome. Rule as the data show it: active = normalized growth mostly below about 0.91 (no sharp cut-off); inconclusive = no clear call, values can overlap the other calls; inactive = mostly above about 0.92. The list shows a part of the results.
Assay: chemical genetic growth profiling, strain panel (AID 1159580);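 also: tested at 20 µM; growth read once vehicle control cultures reached saturation at 30 °C; 1 = growth at the plate median or of vehicle wells; lower values mean less growth of the strain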
Details: growth OD

Measured: normalized growth

NCCCCC(=O)O
inactive: S. cerevisiae deletion strains, locus YKL009W, strain mrt4, hits give low values 1.01 | S. cerevisiae deletion strains, locus YKL068W, hits give low values 1 | S. cerevisiae deletion strains, locus YKL085W, strain MDH1 (second series), hits give low values 1.04 | S. cerevisiae deletion strains, locus YKL085W, strain MDH1, hits give low values 1.04 | S. cerevisiae deletion strains, locus YKL160W, strain elf1, hits give low values 1.03 | S. cerevisiae deletion strains, locus YKL190W, strain CNB1, hits give low values 1.02 | S. cerevisiae deletion strains, locus YKR001C, strain vps1, hits give low values 0.996 | S. cerevisiae deletion strains, locus YKR026C, strain gcn3, hits give low values 1.02 | S. cerevisiae deletion strains, locus YKR091W, strain srl3, hits give low values 1.02 | S. cerevisiae deletion strains, locus YLL001W, strain dnm1, hits give low values 1.01 | S. cerevisiae deletion strains, locus YLL026W, hits give low values 1.01 | S. cerevisiae deletion strains, locus YLL041C, strain sdh2, hits give low values 1.01 | S. cerevisiae deletion strains, locus YLR027C, strain aat2, hits give low values 1.02 | S. cerevisiae deletion strains, locus YLR039C, strain RIC1, hits give low values 1.06 | S. cerevisiae deletion strains, locus YLR058C, strain SHM2, hits give low values 1.03 | S. cerevisiae deletion strains, locus YLR102C, strain apc9, hits give low values 0.999 | S. cerevisiae deletion strains, locus YLR113W, strain HOG1, hits give low values 1 | S. cerevisiae deletion strains, locus YLR221C, strain rsa3, hits give low values 1 | S. cerevisiae deletion strains, locus YLR258W, strain gsy2, hits give low values 1.02 | S. cerevisiae deletion strains, locus YLR262C, strain YPT6 (second series), hits give low values 1.03 | S. cerevisiae deletion strains, locus YLR262C, strain YPT6, hits give low values 1.09 | S. cerevisiae deletion strains, locus YLR268W, strain sec22, hits give low values 1 | S. cerevisiae deletion strains, locus YLR320W, strain mms22, hits give low values 1.03 | S. cerevisiae deletion strains, locus YLR330W, strain CHS5, hits give low values 1.02 | S. cerevisiae deletion strains, locus YLR342W, strain FKS1 (second series), hits give low values 1.01 | S. cerevisiae deletion strains, locus YLR342W, strain FKS1, hits give low values 1.02 | S. cerevisiae deletion strains, locus YLR357W, strain rsc2, hits give low values 1.04 | S. cerevisiae deletion strains, locus YLR370C, strain arc18, hits give low values 1.02 | S. cerevisiae deletion strains, locus YLR371W, strain rom2, hits give low values 0.995 | S. cerevisiae deletion strains, locus YLR384C, strain iki3, hits give low values 1.03 | S. cerevisiae deletion strains, locus YLR418C, strain cdc73, hits give low values 1.02 | S. cerevisiae deletion strains, locus YML016C, strain PPZ1, hits give low values 1.03 | S. cerevisiae deletion strains, locus YML032C, strain rad52, hits give low values 0.979 | S. cerevisiae deletion strains, locus YML120C, strain ndi1, hits give low values 1.01 | S. cerevisiae deletion strains, locus YML124C, strain tub3, hits give low values 0.987 | S. cerevisiae deletion strains, locus YMR058W, strain fet3, hits give low values 1.02 | S. cerevisiae deletion strains, locus YMR078C, strain ctf18, hits give low values 0.983 | S. cerevisiae deletion strains, locus YMR125W, strain sto1, hits give low values 1 | S. cerevisiae deletion strains, locus YMR129W, hits give low values 1.02 | S. cerevisiae deletion strains, locus YMR205C, strain PFK2, hits give low values 1.03 | S. cerevisiae deletion strains, locus YMR223W, strain ubp8, hits give low values 0.976 | S. cerevisiae deletion strains, locus YMR231W, strain pep5, hits give low values 1.01 | S. cerevisiae deletion strains, locus YMR263W, strain SAP30, hits give low values 1.03 | S. cerevisiae deletion strains, locus YMR307W, strain GAS1, hits give low values 1.04 | S. cerevisiae deletion strains, locus YNL067W, strain RPL9B, hits give low values 1.04 | S. cerevisiae deletion strains, locus YNL071W, strain lat1, hits give low values 1.01 | S. cerevisiae deletion strains, locus YNL128W, strain TEP1, hits give low values 1.02 and 1.01 | S. cerevisiae deletion strains, locus YNL153C, strain GIM3, hits give low values 1.02 | S. cerevisiae deletion strains, locus YNL175C, strain NOP13, hits give low values 1.03 | S. cerevisiae deletion strains, locus YNL183C, strain NPR1, hits give low values 0.894 | S. cerevisiae deletion strains, locus YNL197C, strain WHI3, hits give low values 1.01 | S. cerevisiae deletion strains, locus YNL209W, strain ssb2, hits give low values 1.02 | S. cerevisiae deletion strains, locus YNL224C, strain SQS1, hits give low values 1 | S. cerevisiae deletion strains, locus YNL233W, strain BNI4, hits give low values 1.03 | S. cerevisiae deletion strains, locus YNL248C, strain rpa49, hits give low values 1.01 | S. cerevisiae deletion strains, locus YNL250W, strain rad50, hits give low values 1 | S. cerevisiae deletion strains, locus YNL271C, strain bni1, hits give low values 0.99 | S. cerevisiae deletion strains, locus YNL298W, strain CLA4, hits give low values 0.99 | S. cerevisiae deletion strains, locus YNL307C, strain MCK1, hits give low values 0.987 | S. cerevisiae deletion strains, locus YNL322C, strain KRE1 (second series), hits give low values 1.02 | S. cerevisiae deletion strains, locus YNL322C, strain KRE1, hits give low values 1.02 | S. cerevisiae deletion strains, locus YNR049C, strain mso1, hits give low values 1.01 | S. cerevisiae deletion strains, locus YNR052C, strain pop2, hits give low values 0.993 | S. cerevisiae deletion strains, locus YOL006C, strain TOP1, hits give low values 1.08 | S. cerevisiae deletion strains, locus YOL012C, strain htz1 0.929 | S. cerevisiae deletion strains, locus YOL147C, strain pex11, hits give low values 0.99 | S. cerevisiae deletion strains, locus YOR001W, strain rrp6, hits give low values 1.03 | S. cerevisiae deletion strains, locus YOR061W, strain CKA2, hits give low values 1.02 | S. cerevisiae deletion strains, locus YOR069W, strain VPS5, hits give low values 1.01 | S. cerevisiae deletion strains, locus YOR070C, strain gyp1, hits give low values 1.02 | S. cerevisiae deletion strains, locus YOR080W, strain dia2, hits give low values 1.02 | S. cerevisiae deletion strains, locus YOR083W, strain WHI5 (second series), hits give low values 1.05 | S. cerevisiae deletion strains, locus YOR083W, strain WHI5, hits give low values 1.02 | S. cerevisiae deletion strains, locus YOR106W, strain vam3, hits give low values 1.02 | S. cerevisiae deletion strains, locus YOR136W, strain idh2, hits give low values 0.982 | S. cerevisiae deletion strains, locus YOR144C, strain elg1, hits give low values 0.999 | S. cerevisiae deletion strains, locus YOR184W, strain ser1, hits give low values 0.984 | S. cerevisiae deletion strains, locus YOR231W, strain MKK1, hits give low values 0.988 | S. cerevisiae deletion strains, locus YOR265W, strain rbl2, hits give low values 1.02 | S. cerevisiae deletion strains, locus YOR270C, strain vph1, hits give low values 1.05 | S. cerevisiae deletion strains, locus YOR290C, strain snf2, hits give low values 1.01 | S. cerevisiae deletion strains, locus YOR316C, strain cot1, hits give low values 0.992 | S. cerevisiae deletion strains, locus YPL051W, strain arl3, hits give low values 1.01 | S. cerevisiae deletion strains, locus YPL055C, strain LGE1, hits give low values 1.05 and 0.99 | S. cerevisiae deletion strains, locus YPL078C, strain atp4, hits give low values 1.03 | S. cerevisiae deletion strains, locus YPL106C, strain sse1, hits give low values 1.03 | S. cerevisiae deletion strains, locus YPL240C, strain hsp82, hits give low values 1.01 | S. cerevisiae deletion strains, locus YPL241C, strain CIN2, hits give low values 0.963 | S. cerevisiae deletion strains, locus YPL256C, strain CLN2, hits give low values 0.965 | S. cerevisiae deletion strains, locus YPR119W, strain clb2, hits give low values 0.989 | S. cerevisiae deletion strains, locus YPR141C, strain kar3, hits give low values 0.98 | S. cerevisiae deletion strains, locus YPR163C, strain tif3, hits give low values 0.982 | S. cerevisiae deletion strains, locus YPR167C, strain met16, hits give low values 0.989 | S. cerevisiae deletion strains, strain wtn01, hits give low values 1 | S. cerevisiae strains, strain wild type, hits give low values 1.01

— PubChem BioAssay AID1159580 (chemical genetic matrix, 2015)
